Drawing on the supplement of paper PMC6518042, this text covers DuctApe activity index for 13 molecules.

SMILES strings stand for the structures. Unmarked numbers belong to inactive results.

This assay concerns Pectobacterium parmentieri SCC3193. In words: DuctApe activity index (growth/respiration on compound as sole nutrient source, blank-subtracted) (activity index (0-3)); higher = stronger utilization of the compound, active = 3 or more. To be noted: nutrient role (plate category): carbon. As for the experimental part:
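Biolog Phenotype Microarray plates PM1, PM2A (carbon), PM3 (nitrogen) and PM4 (phosphorus/sulfur) inoculated with P. parmentieri SCC3193 in M9-C minimal salts medium with Biolog dye A, and read in the OmniLog for 46 h. Each well was tested in triplicate and the experiment was run twice. DuctApe computed a blank-subtracted activity index (AV, 0-3) from the mean curves; growth is positive at AV >= 3 and negative at AV <= 2.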
Consider `CC[C@H](O)C(=O)O` [a-Hydroxybutyric acid], for which the DuctApe activity index was 0. Turning to `O=C1O[C@H](CO)[C@@H](O)[C@H]1O` [D-Ribono-1,4-Lactone], the DuctApe activity index was 0. The value for `CO[C@@H]1O[C@H](CO)[C@H](O)[C@H](O)[C@H]1O` [b-Methyl-D-Galactoside] was 2. `CC(=O)N[C@H]1[C@H]([C@H](O)[C@H](O)CO)OC(O)(C(=O)O)C[C@@H]1O` (stereo partly drawn) [N-Acetyl-Neuraminic acid]: the DuctApe activity index was 0. As to `OC[C@H](O)C(O)[C@@H](O)CO` [L-Arabitol], the DuctApe activity index was 0. With `OC[C@H]1O[C@@H](O[C@H]2[C@H](O)[C@@H](O)[C@@H](O)O[C@@H]2CO)[C@H](O)[C@@H](O)[C@H]1O` [a-D-Lactose], the DuctApe activity index was 3 (active). With `CCC(C)N` (stereo not drawn) [sec-Butylamine], the DuctApe activity index is 0. For `O=C(O)Cc1cccc(O)c1` [m-Hydroxyphenyl Acetic acid], the DuctApe activity index was 0. For the molecule `O=C(O)CO` [Glycolic acid], the DuctApe activity index was 0. For `OC[C@H]1O[C@H](OC[C@H]2O[C@H](OC[C@H]3O[C@H](O[C@]4(CO)O[C@H](CO)[C@@H](O)[C@@H]4O)[C@H](O)[C@@H](O)[C@@H]3O)[C@H](O)[C@@H](O)[C@H]2O)[C@H](O)[C@@H](O)[C@H]1O` [Stachyose], the DuctApe activity index was 3 (active). As to `OC1OC[C@@H](O)[C@@H](O)[C@@H]1O` (stereo partly drawn) [D-Arabinose], the DuctApe activity index was 1. For `CC(=O)C(=O)O` [Pyruvic acid], the DuctApe activity index is 3 (active). On to `C[C@H](O)C(=O)O` [L-Lactic acid], for which the DuctApe activity index is 2.
